# Measured values reported in PubChem BioAssay AID651871 (Sanford-Burnham Center for Chemical Genomics, 2012).
# Tested on: HL-1
# Test: protection of cardiomyocytes from stress damage, SAR follow-up, cell-based, panel, H9c2 and HL-1, ATP luminescence, set 2 (AID 651871);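 also: cells exposed to stressor for 2 h before ATP readout; reference of the scale not given here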
# Conditions: H9c2/HL-1 cardiomyocytes, 2-deoxyglucose stress, with 2-deoxyglucose, run 16, at 79 µM (top of the series)
row,SMILES,activity (protection/inhibition) [%]
1,COc1ccc2nc(-c3cc(OC)c(OC)c(OC)c3)cc(C(=O)NCC(=O)Nc3ccc(C(C)=O)cc3)c2c1,84.4
2,CCOC(=O)c1cccc(NC(=O)CNC(=O)c2cc(-c3cc(OC)c(OC)c(OC)c3)nc3ccccc23)c1,130
3,COc1ccc2c(c1OC)C(=O)N1c3ccccc3C(=O)N(Cc3cccc(Cl)c3Cl)C21 (stereo not drawn),-9.37
